# Experimental data reported in article PMC6792352, “Limited Chemical Structural Diversity Found to Modulate Thyroid Hormone Receptor in the Tox21 Chemical Library” (Environmental Health Perspectives, 2019).
# Counter-ions that a name gives are not always drawn.
# System: thyroid hormone receptor (endogenous TRα and TRβ)
# Set-up: species or system GH3-TRE-Luc (rat pituitary); GH3-TRE-Luc luciferase reporter, antagonist mode against 1 nM T3, loss of signal, qHTS
# Conditions: antagonist mode, 1 nM T3, no GH3 cytotoxicity hit, read-out: Average AC50 (uM) GH3-TRE-Antag
row,SMILES,AC50 [µM]
1,COP(=S)(OC)Oc1cc(Cl)c(Br)cc1Cl [Bromofos],65.8
2,CCCCCCCCCCCCBr [1-Bromododecane],93.3
3,COP(=S)(OC)Oc1ccc([N+](=O)[O-])cc1Cl [Dicapthon],79
4,CC(C)CC(N(C)C)C1(c2ccc(Cl)cc2)CCC1 (stereo not shown) [Sibutramine hydrochloride],29.8
5,COP(=S)(OC)Oc1ccc(Sc2ccc(OP(=S)(OC)OC)cc2)cc1 [Temephos],> 50
6,CC(=O)O[C@H]1CC[C@@]2(C)C(=CC[C@@H]3[C@@H]2CC[C@]2(C)C(=O)CC[C@@H]32)C1 [Dehydroepiandrosterone acetate],17.4
7,CCOc1ccc2c3c1O[C@H]1[C@@H](O)C=C[C@H]4[C@@H](C2)N(C)CC[C@@]341 [Ethylmorphine],44.9
8,NC(=S)Nc1ccccc1 [1-Phenyl-2-thiourea],43.9
9,CN1C[C@H](C(=O)N[C@]2(C)O[C@@]3(O)[C@@H]4CCCN4C(=O)[C@H](Cc4ccccc4)N3C2=O)C=C2c3cccc4[nH]cc(c34)C[C@H]21 [Ergotamine D-tartrate],36.2
10,Nc1ccc2c(c1)Cc1ccccc1-2 [2-Aminofluorene],52
11,CNC(=O)Oc1ccccc1C(=O)Nc1ccccc1 [Anilamate],> 50
12,CCOP(=O)(OCC)O/C(=C\Cl)c1ccc(Cl)cc1Cl [Chlorfenvinphos],> 50
13,CN(C)c1ccc(N=Nc2ccccc2)cc1 [4-(Dimethylamino)azobenzene],80.1
14,COC1=CC=C2[C@H]3Cc4ccc(OC)c5c4[C@@]2(CCN3C)[C@H]1O5 [Thebaine],> 20
15,CC(=O)[C@H]1CC[C@H]2[C@@H]3CC[C@@H]4C[C@H](O)CC[C@]4(C)[C@H]3CC[C@]12C [Eltanolone],13.6
16,C[C@]12C=CC(=O)C=C1CC[C@@H]1[C@@H]2CC[C@@]2(C)[C@H]1CC[C@]2(C)O [Methandrostenolone],34.4
17,"COc1cc(CC(C)N)cc2c1OCO2 (stereo not shown) [1-(7-Methoxy-1,3-benzodioxol-5-yl)propan-2-amine hydrochloride]",48.3
18,COc1ccc2c(c1)[C@]13CCCC[C@@H]1[C@H](C2)N(C)CC3 [Dextromethorphan hydrobromide monohydrate],21.1
19,CC(C)NC(C)Cc1ccc(I)cc1 (stereo not shown) [Iofetamine hydrochloride],22.3
20,"Clc1cc(Cl)c(-c2cc(Cl)c(Cl)cc2Cl)cc1Cl [2,2',4,4',5,5'-Hexachlorobiphenyl]",35.4
21,C[C@]12CCC(=O)C[C@@H]1CC[C@@H]1[C@@H]2CC[C@]2(C)[C@@H](O)CC[C@@H]12 [5alpha-Dihydrotestosterone],27.8
22,C[C@]12CCC(=O)C[C@@H]1CC[C@@H]1[C@@H]2CC[C@@]2(C)[C@H]1CC[C@]2(C)O [Mestanolone],10.8
23,Nc1ccc(-c2ccccc2)cc1 [4-Biphenylamine hydrochloride],76.8
24,C[C@]12CC[C@H]3[C@@H](CCC4=CC(=O)CC[C@@]43C)[C@@H]1CC[C@@H]2O [Testosterone],59
25,CNP(=O)(OC)Oc1ccc(C(C)(C)C)cc1Cl (stereo not shown) [Crufomate],52.9
